HepG2 tox = qHTS for Inhibitors of TGF-b: Cytotox Counterscreen. HepG2 CAGA-GFP viability, ATP luminescence, 18 h. Potency, µM (top dose mostly 46.1 µM), for inactives: at the highest dose activity change, negative = cytotoxicity, most hits filed as cytotoxic. 410,000 compounds, 0.76% hits. AID 588856, 2011; also: potency is read from the fitted curve at half-maximal effect
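HepG2 CAGA-GFP cells (1000/well, DMEM with 1% FBS) received compound, then TGF-beta at 500 pg/mL final, and were incubated 18 hours at 37 degrees C. Viability was read by CellTiter-Glo luminescence. Media-only wells were set as complete cell-killing and DMSO as no toxicity.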
D3 antag = qHTS of D3 Dopamine Receptor Antagonist: qHTS; max response, negative = inhibition, %; D3R cells, DiscoveRx beta-arrestin luminescence, antagonist mode; stronger effect = lower value; 360,000 compounds, 2.5% hits; in the data active = max response below about -50%; inconclusive = no clear call, values can overlap the other calls; also: % is scaled to controls: 0 for no effect and ±100 for the full control effect
Target sequence (P35462 whole entry, looked up): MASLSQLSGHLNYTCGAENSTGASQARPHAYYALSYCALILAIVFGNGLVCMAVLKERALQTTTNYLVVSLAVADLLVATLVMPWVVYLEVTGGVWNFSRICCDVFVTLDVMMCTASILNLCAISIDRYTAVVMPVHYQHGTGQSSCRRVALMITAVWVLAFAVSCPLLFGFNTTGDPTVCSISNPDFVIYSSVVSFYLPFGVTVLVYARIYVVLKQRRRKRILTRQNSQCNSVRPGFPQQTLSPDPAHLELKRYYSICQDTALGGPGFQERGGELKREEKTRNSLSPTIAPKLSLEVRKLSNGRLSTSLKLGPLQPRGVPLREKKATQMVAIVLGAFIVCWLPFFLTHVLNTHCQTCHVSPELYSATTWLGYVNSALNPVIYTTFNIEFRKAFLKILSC
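Cells plated overnight at 1500 cells/well, then exposed to library compounds with dopamine controls for 90 minutes at 37 degrees C. DiscoveRx reagent added for 30–60 minutes at room temperature; luminescence read, quantitative HTS format.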
DRD3 agonist = qHTS of D3 Dopamine Receptor Agonist: qHTS; D3R DiscoveRx beta-arrestin cells, luminescence, 90 min; D(3) dopamine receptor (Homo sapiens), P35462; 410,000 compounds, 0.58% hits; max activation, %; in the data active = max activation above about 30%; also: 0% is about no effect
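Cells at 1500/well, incubated overnight, then treated with pinned compounds (dopamine as control) for 90 min at 37 degrees C. DiscoveRx reagent added for 30 - 60 minutes at room temperature; luminescence read.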
TGFb inhibitor = qHTS for Inhibitors of TGF-b; HepG2 CAGA-GFP TGF-b/SMAD3 reporter, GFP fluorescence, 18 h; TGF-beta stimulated, 500 pg/mL final; Potency, µM (doses to about 46.1 µM), without a hit: top-dose activity, negative = inhibition, actives largely listed as inhibitors; 410,000 compounds, 1.2% hits; AID 588855, 2011; also: potency is read from the fitted curve at half-maximal effect; % is scaled to controls: 0 for no effect and ±100 for the full control effect; nearly all actives have a fitted effect of over 65% in size
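HEPG2 CAGA-GFP, 1000 cells/well; 2 h settle, 37 C; cpd via pin tool; TGF-b 500 pg/mL final; 18 h, 37 C; GFP imaging ex488/em500-530; %Activity normalised to -TGF-b and +DMSO controls; CRC fit, curve class.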
ATXN2 expr inh = Primary qHTS for Inhibitors of ATXN expression; HEK-293 ATXN2-luciferase reporter, luminescence, 24 h; Potency, µM (highest dose often 57 µM), without a hit: at the top dose activity change, negative = inhibition, usual class: inhibitors; 360,000 compounds, 0.72% hits; AID 1745845, 2022; also: potency is read from the fitted curve at half-maximal effect; % is scaled to controls: 0 for no effect and ±100 for the full control effect; nearly all actives have a fitted effect of over 55% in size
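ATXN2-luciferase reporter cells (luciferase flanked by upstream and downstream ATXN2 gene portions) were treated 24 h at 37 °C with compounds at up to 57 uM. SteadyGlo luminescence gave expression; GF-AFC fluorescence gave viability.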
S2 tox = Viability Counterscreen for Primary qHTS for Inhibitors of ATXN expression | S2 cells (HEK-293 line with an ATXN2-luciferase reporter) viability, CellTiter-Fluor protease fluorescence, 24 h | Potency, µM (titrated, usually from 56.7 µM), actives largely listed as cytotoxic | 400,000 compounds, 0.49% hits; also: potency is read from the fitted curve at half-maximal effect; nearly all actives have a fitted effect of over 40% in size
An asterisk follows results filed as active; i = inactive; u = inconclusive; x = no result shown. The list is not random: actives were taken first. Their share in the collection is about 4.7%. Unless noted, calls follow the shape of the dose curve; as a rule, active = well fitted curve in the direction sought with a large enough effect; inconclusive = small, poorly fitted or top-dose-only effect, or another doubt; inactive = no such curve, though single readings can be large; an effect the other way counts as inactive or inconclusive.

SMILES	HepG2 tox	D3 antag	DRD3 agonist	TGFb inhibitor	ATXN2 expr inh	S2 tox
CCn1nc(NS(=O)(=O)c2ccccc2)c2cc3ccc(C)cc3nc21	-3.2%	-63.1*	-4.6	4.3%	x	i
CCN(CC)CC(=O)Nc1c(C)cccc1C(=O)OC	x	x	x	x	2.2%	i
O=C(NCCN1CCC(n2c(=O)[nH]c3ccccc32)CC1)c1cc(F)cc(F)c1	x	-101.1*	-11.4	x	0.2%	i
CCOC(=O)C1=C[C@@H](C(C)(C)C)N(S(=O)(=O)c2ccc(C)cc2)[C@H]1c1ccc(OC)cc1	-15.7%	2.8	0.0	u	0.5%	i
c1csc(-c2nn3c(C4COc5ccccc5O4)nnc3s2)c1 (stereo unspecified)	-15.3%	-11.2	4.0	-19.4%	69.0%	i
COc1ccc(-c2noc(CCCC(=O)N3CCN(c4cc(C)ccc4C)CC3)n2)cc1	-17.6%	41.8	4.5	u	25.9%	i
O=C(CNC(=O)c1cccs1)N/N=C/c1c(F)cccc1Cl	-34.3%	-51.3*	-19.1	0.0%	19.9%	i
Cc1cnc(Nc2ccc(F)cc2Cl)nc1-c1c[nH]c(C(=O)N[C@H](CO)c2cccc(Cl)c2)c1	x	x	x	x	24.3µM*	x
Cc1nc2sc(C(N)=O)c(N)c2c2c1CCCC2	20µM*	9.0	3.3	u	10.7%	i
O=C(C[n+]1cccc(CNC(=O)c2ccc(OC(F)F)cc2)c1)Nc1cc(C(F)(F)F)ccc1Cl	6.1%	-63.9*	-24.0	3.3%	1.3%	i
O=C(NCCCN1CCN(c2ccccc2)CC1)c1ccc2nc(Cc3ccccc3)oc2c1	-35.1%	x	8.7	u	x	x
Cc1cc(N/N=C/c2ccc3c(c2)OCO3)nc2ccccc12	20µM*	-5.0	-13.3	-8.4%	-11.1%	i
C=CCN1CCc2c(cc(O)c(O)c2Br)[C@@H](c2ccccc2)C1	-49.8%	3.1	82.8*	-29.0%	0.7%	i
CC1(C)N=C(SCc2ccc(F)cc2)c2ccccc2N1	9.8%	x	-29.8	-15.6%	10.8%	i
CCOc1ccc(CNC(=O)C2CCN(S(=O)(=O)c3cn(C)cn3)CC2)cc1OC	-62.4%	x	-6.7	32.9%	x	x
CCCCCCCN(C(=O)CCl)c1cccc(C)c1	-28.4%	-4.2	1.7	u	25.1µM*	x
Cc1ccc2c(c1)N(Cc1ccccc1)C(=O)C(C)S2 (stereo unspecified)	-3.9%	-23.5	-7.8	4.1%	0.4%	i
CCCOc1ccc(NC(=O)CC2C(=O)N(c3ccc(F)cc3)C(=O)N2CC(C)C)cc1 (stereo unspecified)	-13.2%	x	61.7*	-5.4%	x	x
CCc1ccc(C2C(C(C)=O)=C(C(=O)OC)Nc3nnnn32)cc1 (stereo unspecified)	-2.0%	-56.8*	-4.9	0.8%	-2.4%	i
O=C1OC(Nc2nc3ccccc3s2)c2ccccc21 (stereo unspecified)	-0.8%	13.2	0.1	3.4%	9.1%	i
C/C=C(\C)CN1CCN(c2ccccc2F)CC1	-1.3%	-29.9	-2.9	-20.2%	-6.0%	i
O=S(=O)(c1cccnc1)N1CCN(c2nc(-c3cccs3)nc3ccccc23)CC1	-45.8%	x	x	-20.2%	x	x
O=C(Nc1ccc(Cl)cc1)N1CCC(CN2CCCCCC2)CC1	-17.3%	x	-12.9	-19.1%	7.5%	i
CC(=O)O[C@H]1C[C@@H]2CC[C@@H]3[C@H](CC[C@@]4(C)[C@H]3C[C@H](N3CC[N+](C)(C)CC3)[C@@H]4OC(C)=O)[C@@]2(C)C[C@@H]1N1CC[N+](C)(C)CC1	x	x	12.3	x	x	i
Cc1ccc(C(=O)C2CCN(CC(=O)Nc3ccc4c(c3)OCCO4)CC2)cc1	-10.2%	-69.6*	0.0	-6.0%	-16.2%	i
SMILES	HepG2 tox	D3 antag	DRD3 agonist	TGFb inhibitor	ATXN2 expr inh	S2 tox
CCc1ccc2[nH]cc(S(=O)(=O)c3ccc(C(C)C)cc3)c(=O)c2c1	-32.8%	x	2.3	-26.8%	2.7%	i
CCCc1cc(=O)[nH]c(SCC(=O)NCCCC(=O)OCC)n1	0.447µM*	4.6	-1.4	0.6%	-4.9%	i
CCOc1ccc(-c2nnc(NC(=O)C3CCCC3)o2)cc1	10.6%	-105.4*	-6.2	7.4%	10.0%	i
CN(C)c1cccc(CNC(=O)c2ccc3sc([C@@H]4O[C@H](CO)[C@H](O)[C@H](O)[C@H]4O)nc3c2)c1	8.4%	-101.1*	-15.5	13.2%	8.2%	i
O=C(CSc1nnc(CNc2ccc(F)cc2)n1Cc1ccccc1)NCc1ccco1	-0.8%	11.0	0.6	-12.7%	8.3%	i
COc1ccc(OC)c(NC(=O)CSCc2cnn(-c3ccccc3)c2-n2cccc2)c1	-4.8%	0.0	6.3	-7.0%	-11.6%	i
COc1ccc(OCCN2CCN(C(=O)c3ccc(OC(F)F)c(OC)c3)CC2)cc1	11.5%	14.2	122.8*	u	u	i
S=C(Nc1ccc(Cl)cc1)NC1CCCCC1	-44.9%	-15.1	16.1	u	18.3%	i
COc1cc2c(NC3CCN(C)CC3)nc(N3CCCCC3)nc2cc1OCCCN(C)C	-78.2%	x	x	10µM*	x	x
O=C(NC(c1ccc(F)cc1)c1ccc2ccccc2n1)C1CCN(Cc2cccc(C(F)(F)F)c2)CC1 (stereo unspecified)	-54.1%	-80.9*	-13.6	u	u	u
Nc1nc(SCC(=O)Nc2ccc3c(c2)OCO3)n[nH]1	10µM*	-15.6	-5.7	-1.5%	8.1%	i
CCOc1ccc(-c2cc(C(=O)NCCCN3CCN(CC)CC3)c3ccccc3n2)cc1	20µM*	-12.2	-14.5	29.2%	-1.2%	u
COc1ccc(S(=O)(=O)N2CCN(CC(=O)Nc3ccc(C)c(F)c3)CC2)cc1	-18.3%	-19.7	-7.6	0.0%	-21.3%	i
Cc1cc(N)n(-c2ncnc3scc(-c4ccc(Cl)cc4)c23)n1	-19.6%	5.4	5.4	-1.1%	1.2%	i
CCOC(=O)c1cccc(NC(=O)CN(C)S(=O)(=O)c2cnc[nH]2)c1	0.2%	0.1	9.0	0.3%	0.2%	i
O=C(Nc1cn[nH]c1-c1nc2ccc(CN3CCOCC3)cc2[nH]1)NC1CC1	x	x	x	x	5.44µM*	x
CCCCNC(=O)C1(C)CCN1C(=O)c1ccc(C(F)(F)F)nc1C (stereo unspecified)	-23.2%	-5.6	-4.4	-2.2%	3.8%	i

Bioassay records (PubChem BioAssay)
